Assay [1] concerns the target Glucocorticoid receptor (Homo sapiens) (UniProt P04150). Briefly: GR-EFC Redistribution (AID 451; calls by dose curve; also: potency is read from the fitted curve at half-maximal effect). Conditions: CHO-K1 GR-EFC translocation, beta-gal luminescence, 2 h. In short, it runs like this: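 CHO-K1 cells stably expressing nuclear-localized β-gal enzyme acceptor and GR fused C-terminally to the enzyme donor fragment; ligand-driven nuclear translocation restores β-gal by complementation. Compounds titrated up to 46 uM final, 2 h at 37 °C; luminescence read.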

The target in assay [2] is 3',5'-cyclic-AMP phosphodiesterase 4B (Homo sapiens) (UniProt Q07343). Briefly: qHTS Assay for Inhibitors of PDE-IV (AID 607; active = well fitted activation curve with a large enough effect in the main read-out, with a control signal flat, not every such curve was filed as active). In short, it runs like this:
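The readout is membrane depolarisation from a cAMP-sensing CNG channel, detected with a potential dye at ex 535/em 590. Cells were HEK293-derived (endogenous PDE-IV) at 1000 cells/well, titrated up to 22.9 uM final.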

The target in assay [3] is Guanine nucleotide-binding protein G(i) subunit alpha-1 (Homo sapiens) (UniProt P63096). Nature of the assay: qHTS Assay for Inhibitors of RGS12 GoLoco Motif Activity (Green Fluorophore) (AID 879).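 Also: negative values mean loss of peptide binding seen as reduced polarization.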 In short, it runs like this: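 A drop in FITC polarization marked displacement of the FITC-tagged RGS12 GoLoco peptide (10 nM) from Gαi1 (50 nM). Compounds were incubated 10 min at room temperature in Tris pH 7.5 buffer containing 150 mM NaCl, 0.1 mM GDP and 0.05% NP40; unlabeled peptide titration served as control.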

Assay [4] deals with Cytochrome P450 3A4 (Homo sapiens) (UniProt P08684). Briefly: qHTS Assay for Activators of Cytochrome P450 3A4 (AID 885). Also: nearly all actives have a fitted effect of over 65% in size. In a few lines: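 Activators are scored by enhanced luminescence from CYP3A4 conversion of luciferin-PPXE (25uM, equal to KM) to luciferin, after 60 min at RT with an NADPH-regenerating system.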
In general terms: In qHTS, concentration-response curves come from the screen itself.

Assay [5] in a line: qHTS Assay for Identification of Small Molecule Agonists for Thrombopoietin (TPO) Signaling Pathway (AID 917). Also: potency is read from the fitted curve at half-maximal effect. In short, it runs like this:
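Cell-based luciferase reporter screen. Mouse Ba/F3 line stably expressing human TPO receptor; IL-3 removed overnight before plating. Co-treatment with compound and EC50 TPO (26 pM), 24 hrs at 37 C, then luminescence.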

Assay [6] addresses Muscarinic acetylcholine receptor M1 (Rattus norvegicus) (UniProt P08482). Nature of the assay: qHTS Assay for Antagonists of Acetylcholine Muscarinic M1 Receptor: Kinetic Measurement of Intracellular Calcium Response (AID 943).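 Also: Fluo-4 calcium signal as peak divided by basal fluorescence over 4 min; series mostly up to about 35 µM; nearly all actives have a fitted effect of over 75% in size.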 In short, it runs like this:
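Quantitative HTS in CHO-M1 (rat receptor) cells: 10 min compound exposure ahead of 100 nM carbachol, Fluo-4 fluorescence followed 4 min, value expressed as peak-to-basal ratio.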

The target is the same in assay [7]. Nature of the assay: qHTS Assay for Antagonists of Acetylcholine Muscarinic M1 Receptor: Measurement of IP-One Response (AID 944). Also: nearly all actives have a fitted effect of over 75% in size. Also: potency is read from the fitted curve at half-maximal effect. In a few lines: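 Antagonism was measured as loss of carbachol-driven (EC80) IP1 accumulation in CHO cells carrying rat M1, using a homogeneous IP-One TR-FRET kit read at 620 and 665 nm.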
The target of assay [8] is Pyruvate kinase PKM (Homo sapiens) (UniProt P14618). Briefly: qHTS Assay for Inhibitors of Human Muscle Pyruvate Kinase (AID 958). Conditions: purified human PKM enzyme activity. In a few lines:
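Screening used highly purified human pyruvate kinase M2 under submaximal activity, with PEP at its Km and ADP below Km. After an hour at room temperature, ATP was read by luciferase luminescence.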

Assay [9] has as its target Pyruvate kinase (Leishmania mexicana) (UniProt Q27686). Briefly: qHTS Validation Assay for Activators of Leishmania Mexicana Pyruvate Kinase (AID 959). In a few lines: (§1)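 The enzyme is a highly purified E451W mutant of LmPYK used at 0.2 nM. It converts 0.5 mM PEP and 0.1 mM ADP over 1 h at room temperature; product ATP is quantified by luciferase luminescence relative to DMSO controls.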

The target of assay [10] is Alpha-galactosidase A (Homo sapiens) (UniProt P06280). Nature of the assay: Counterscreen for Glucocerebrosidase Inhibitors: qHTS Assay for Human alpha-Galactosidase at pH 4.5 (AID 992). In short, it runs like this: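 Fluorogenic 4-MU alpha-D-galactoside (80 uM) hydrolysis, 2 nM enzyme, pH 4.5 citrate buffer + 0.005% Tween-20; 20 min RT; NaOH/glycine pH 10 stop; Ex365/Em440. Compounds titrated 0.7 nM–77 uM; Hill-equation AC50.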
For orientation: The purpose of a counterscreen is to sort out artefacts and off-target activity.

Assay [11] addresses alpha-glucosidase (Oryza sativa, rice) (UniProt Q653V4). Briefly: Counterscreen for Glucocerebrosidase Inhibitors: qHTS Assay for Rice alpha-Glucosidase at pH 5.0 (AID 997). In a few lines: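 Endpoint fluorogenic assay at pH 5.0: compounds (0.7 nM to 77 uM) titrated against 4 nM rice enzyme and 400 uM 4-MU-alpha-glucoside for 20 min at room temperature; NaOH/glycine stop, read ex 365/em 440 nm, Hill-fitted AC50.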

The target of assay [12] is Ubiquitin carboxyl-terminal hydrolase 1 (Homo sapiens) (UniProt O94782). Briefly: Inhibitors of USP1/UAF1: Pilot qHTS (AID 504865).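 Also: rhodamine fluorescence freed from ubiquitin-rhodamine substrate followed over time; top concentration of the series differs between compounds; nearly all actives have a fitted effect of over 35% in size.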 In a few lines:
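In 50mM HEPES pH 7.8 containing 0.5mM EDTA, 1mM TCEP, 0.1 mg/ml BSA and 0.01% Tween-20, 1nM USP1/UAF1 is exposed to compound for 15 min, then Ub-Rho (150nM final) is added and fluorescence is read over time.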

The target in assay [13] is DNA dC->dU-editing enzyme APOBEC-3G (Homo sapiens) (UniProt Q9HC16). Nature of the assay: qHTS for inhibitors of Vif-A3G interactions: Validation (AID 588379). In short, it runs like this:
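Yellow fluorescence (Ex 488, Em 500-530) of Vif-coexpressing HeLa A3G-eYFP cells, scanned by Acumen cytometer, reports blocked A3G degradation. Cells plated at 700/well overnight at 37 deg C before compound addition, then a further overnight compound incubation at 37 deg C.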

Assay [14] has as its system Zika virus NS2B-NS3 protease. Nature of the assay: Primary screen GU AMC qHTS for Zika virus inhibitors (AID 1347154). Also: nearly all actives have a fitted effect of over 70% in size. In a few lines:
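Unlinked Zika NS2B hydrophilic domain/NS3 protease domain noncovalent complex (25 nM final) in 10 mM Tris-HCl pH 8.0, 0.01% Tween 20, with AMC peptide substrate. Fluorescence (ex 340, em 450 nm) change over 15 min, room temperature; percent inhibition fitted to 4-parameter Hill equation.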

A short description of assay [15]: Primary qHTS for small molecule stabilizers of the endoplasmic reticulum resident proteome: Secreted ER Calcium Modulated Protein (SERCaMP) assay (AID 1508630). In short, it runs like this:
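The SH-SY5Y reporter protocol was run at 3 concentrations up to 38.3 uM (primary) or 11 concentrations (follow-up): 16 h compound, 100 nM thapsigargin for 4 h, then extracellular luciferase luminescence.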

Assay [16] is described as follows: qHTS for Inhibitors of the vitamin D receptor (VDR): Hit Validation using a Texas Red Assay (AID 602201). Also: potency is read from the fitted curve at half-maximal effect. The following applies: VDR coregulator binding, Texas Red fluorescence polarization; agonist-bound VDR ligand-binding domain. In short, it runs like this: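 Fluorescence polarization (Ex 595/Em 615 nm) of Texas Red (7 nM) with 1.5 uM VDR-LBD and LG19078 (final concentrations). Compounds were incubated for 2 hours at room temperature.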

The target in assay [17] is Glucocorticoid receptor (Homo sapiens) (UniProt P04150). Briefly: GR-GFP Redistribution (AID 450;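 active = compounds whose dose series gives a full or clear partial fitted curve of increased nuclear translocation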; also: potency is read from the fitted curve at half-maximal effect). Conditions: U2OS GR-GFP nuclear translocation, laser cytometry, 2 h.
The target of assay [18] is Pyruvate kinase (Leishmania mexicana) (UniProt Q27686). Nature of the assay: qHTS Validation Assay for Inhibitors of Leishmania Mexicana Pyruvate Kinase (AID 945). In a few lines:
as §1

Assay [19] addresses Pyruvate kinase PKM (Homo sapiens) (UniProt P14618). Nature of the assay: qHTS Assay for Activators of Human Muscle Pyruvate Kinase (AID 954; active = well fitted curve in the direction sought with a large enough effect, not every such curve was filed as active). In a few lines: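 PKM2, human, >95% pure, 0.1 nM; PEP 0.5 mM (Km), ADP 0.1 mM; 50 mM imidazole pH 7.2, 50 mM KCl, 0.01% Tween 20, 0.05% BSA; 1 h RT; luciferase luminescence readout.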
Assay [20] concerns the target Mitogen-activated protein kinase 10 (Mus musculus) (UniProt Q61831). Briefly: JNK3 AlphaScreen Assay (AID 530; active = well fitted curve in either direction with a large enough effect, not every such curve was filed as active;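 also: kinase came from lysate of stimulated human HepG2 cells; signal reports phosphorylation of biotinylated GST-cJun 1-79 at Ser73 with 10 µM ATP; series mostly up to about 57 µM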). In short, it runs like this:
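Biotinylated GST-cJun(1-79) served as substrate for JNK3 in HepG2 lysates stimulated with IL-1beta and TNF-alpha. ATP was 10 uM final, pH 7.6. Ser73 phosphorylation was quantified by AlphaScreen (680 nm excitation).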

The target in assay [21] is Cytochrome P450 2D6 (Homo sapiens) (UniProt P10635). Briefly: qHTS Assay for Inhibitors and Substrates of Cytochrome P450 2D6 (AID 891). Also: potency is read from the fitted curve at half-maximal effect; nearly all actives have a fitted effect of over 60% in size. In a few lines: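 Luminescent read-out of luciferin formed by 5 nM human CYP2D6 demethylating 30 uM Luciferin-ME EGE (Km level) over 60 min at room temperature after NADPH regeneration addition. Data normalized to full inhibition by 1.43 uM quinidine.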

Unmarked numbers belong to inactive results. Records with an inconclusive call do not appear. Calls of active or inactive are those of the source. Unless noted, calls follow the shape of the dose curve; as a rule, active = well fitted curve in the direction sought with a large enough effect; inconclusive = small, poorly fitted or top-dose-only effect, or another doubt; inactive = no such curve, though single readings can be large; an effect the other way counts as inactive or inconclusive.

Chain of DNA dC->dU-editing enzyme APOBEC-3G (Homo sapiens) (Q9HC16 whole entry, looked up): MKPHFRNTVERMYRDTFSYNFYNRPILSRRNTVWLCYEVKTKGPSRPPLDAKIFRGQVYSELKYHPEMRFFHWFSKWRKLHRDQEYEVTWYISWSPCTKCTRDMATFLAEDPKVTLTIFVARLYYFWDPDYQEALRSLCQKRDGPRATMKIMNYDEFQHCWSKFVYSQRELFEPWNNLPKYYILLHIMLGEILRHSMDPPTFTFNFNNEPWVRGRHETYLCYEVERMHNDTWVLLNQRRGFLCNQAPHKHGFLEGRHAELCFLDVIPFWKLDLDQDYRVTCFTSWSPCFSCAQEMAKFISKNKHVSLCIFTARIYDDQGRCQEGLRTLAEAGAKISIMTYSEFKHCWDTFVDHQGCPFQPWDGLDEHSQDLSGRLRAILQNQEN
Chain of 3',5'-cyclic-AMP phosphodiesterase 4B (Homo sapiens) (Q07343 whole entry, looked up): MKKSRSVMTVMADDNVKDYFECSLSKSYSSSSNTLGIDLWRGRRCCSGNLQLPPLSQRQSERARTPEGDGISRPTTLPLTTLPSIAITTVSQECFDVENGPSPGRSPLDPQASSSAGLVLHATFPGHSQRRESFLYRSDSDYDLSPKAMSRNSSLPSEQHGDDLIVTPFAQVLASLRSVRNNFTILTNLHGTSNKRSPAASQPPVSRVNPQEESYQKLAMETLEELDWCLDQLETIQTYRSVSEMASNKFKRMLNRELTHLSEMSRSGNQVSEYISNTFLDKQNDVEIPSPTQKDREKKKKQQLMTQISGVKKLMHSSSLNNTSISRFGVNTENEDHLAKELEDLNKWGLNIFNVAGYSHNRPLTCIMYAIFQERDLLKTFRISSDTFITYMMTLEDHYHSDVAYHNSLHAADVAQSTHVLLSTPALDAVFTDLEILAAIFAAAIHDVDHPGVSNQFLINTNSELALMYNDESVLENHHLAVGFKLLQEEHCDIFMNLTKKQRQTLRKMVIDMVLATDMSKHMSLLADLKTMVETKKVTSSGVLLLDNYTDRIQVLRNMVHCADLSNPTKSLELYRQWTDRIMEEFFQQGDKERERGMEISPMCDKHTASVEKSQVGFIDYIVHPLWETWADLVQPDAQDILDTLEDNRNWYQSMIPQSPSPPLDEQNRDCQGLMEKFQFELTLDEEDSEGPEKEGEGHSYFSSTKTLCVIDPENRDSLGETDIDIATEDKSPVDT
Chain of Muscarinic acetylcholine receptor M1 (Rattus norvegicus) (P08482 whole entry, looked up): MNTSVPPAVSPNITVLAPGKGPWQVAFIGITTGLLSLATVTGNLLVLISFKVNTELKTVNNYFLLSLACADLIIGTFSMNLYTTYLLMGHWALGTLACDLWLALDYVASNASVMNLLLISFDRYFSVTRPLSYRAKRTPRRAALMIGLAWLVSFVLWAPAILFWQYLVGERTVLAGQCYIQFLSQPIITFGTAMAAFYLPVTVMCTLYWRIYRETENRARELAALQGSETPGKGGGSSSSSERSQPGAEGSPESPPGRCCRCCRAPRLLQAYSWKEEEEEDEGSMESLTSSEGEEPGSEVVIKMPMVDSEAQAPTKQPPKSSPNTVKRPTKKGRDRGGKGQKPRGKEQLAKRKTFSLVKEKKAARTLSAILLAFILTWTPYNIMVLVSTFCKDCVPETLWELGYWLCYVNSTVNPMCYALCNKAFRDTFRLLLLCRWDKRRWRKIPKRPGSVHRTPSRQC
Chain of Glucocorticoid receptor (Homo sapiens) (P04150 whole entry, looked up, the tested form may be a part): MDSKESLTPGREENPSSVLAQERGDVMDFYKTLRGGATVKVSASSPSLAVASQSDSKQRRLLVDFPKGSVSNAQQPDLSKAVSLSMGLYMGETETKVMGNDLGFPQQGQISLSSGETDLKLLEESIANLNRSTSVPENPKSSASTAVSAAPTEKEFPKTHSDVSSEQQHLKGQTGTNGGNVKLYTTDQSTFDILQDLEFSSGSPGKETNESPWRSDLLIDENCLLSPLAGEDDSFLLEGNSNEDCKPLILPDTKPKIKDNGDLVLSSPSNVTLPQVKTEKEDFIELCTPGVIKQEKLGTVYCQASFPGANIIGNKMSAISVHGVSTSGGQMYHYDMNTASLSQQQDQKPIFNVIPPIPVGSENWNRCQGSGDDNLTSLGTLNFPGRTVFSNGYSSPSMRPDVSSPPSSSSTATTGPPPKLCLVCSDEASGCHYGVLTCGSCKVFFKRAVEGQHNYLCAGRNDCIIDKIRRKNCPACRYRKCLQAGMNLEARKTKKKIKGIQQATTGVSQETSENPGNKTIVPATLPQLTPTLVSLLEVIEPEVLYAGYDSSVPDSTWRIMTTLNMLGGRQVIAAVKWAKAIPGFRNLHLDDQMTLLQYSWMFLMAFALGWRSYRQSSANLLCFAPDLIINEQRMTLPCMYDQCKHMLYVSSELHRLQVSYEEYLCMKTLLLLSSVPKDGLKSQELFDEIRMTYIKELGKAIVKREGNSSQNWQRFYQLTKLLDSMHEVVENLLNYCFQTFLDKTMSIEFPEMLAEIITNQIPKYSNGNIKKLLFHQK
Chain of Ubiquitin carboxyl-terminal hydrolase 1 (Homo sapiens) (O94782 whole entry, looked up): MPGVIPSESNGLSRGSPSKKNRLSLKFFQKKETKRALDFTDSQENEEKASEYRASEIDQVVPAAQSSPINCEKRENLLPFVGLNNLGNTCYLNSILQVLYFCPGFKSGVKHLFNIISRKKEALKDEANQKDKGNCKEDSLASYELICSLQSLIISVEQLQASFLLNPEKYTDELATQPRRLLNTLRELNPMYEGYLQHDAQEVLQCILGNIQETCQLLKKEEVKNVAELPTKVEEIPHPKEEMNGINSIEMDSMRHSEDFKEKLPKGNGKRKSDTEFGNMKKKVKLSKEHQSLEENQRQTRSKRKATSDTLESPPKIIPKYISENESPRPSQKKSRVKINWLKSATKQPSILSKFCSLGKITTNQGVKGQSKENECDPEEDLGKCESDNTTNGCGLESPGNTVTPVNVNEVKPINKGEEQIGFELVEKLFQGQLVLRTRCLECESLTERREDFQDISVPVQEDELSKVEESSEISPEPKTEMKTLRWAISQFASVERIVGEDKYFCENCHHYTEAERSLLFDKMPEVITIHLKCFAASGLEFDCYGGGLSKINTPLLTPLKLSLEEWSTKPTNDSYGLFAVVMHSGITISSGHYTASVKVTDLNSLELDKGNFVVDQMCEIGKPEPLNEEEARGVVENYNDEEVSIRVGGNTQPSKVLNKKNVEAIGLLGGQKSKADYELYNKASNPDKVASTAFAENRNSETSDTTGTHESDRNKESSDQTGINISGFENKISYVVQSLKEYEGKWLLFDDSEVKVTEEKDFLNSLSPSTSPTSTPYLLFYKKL
Chain of Cytochrome P450 3A4 (Homo sapiens) (P08684 whole entry, looked up): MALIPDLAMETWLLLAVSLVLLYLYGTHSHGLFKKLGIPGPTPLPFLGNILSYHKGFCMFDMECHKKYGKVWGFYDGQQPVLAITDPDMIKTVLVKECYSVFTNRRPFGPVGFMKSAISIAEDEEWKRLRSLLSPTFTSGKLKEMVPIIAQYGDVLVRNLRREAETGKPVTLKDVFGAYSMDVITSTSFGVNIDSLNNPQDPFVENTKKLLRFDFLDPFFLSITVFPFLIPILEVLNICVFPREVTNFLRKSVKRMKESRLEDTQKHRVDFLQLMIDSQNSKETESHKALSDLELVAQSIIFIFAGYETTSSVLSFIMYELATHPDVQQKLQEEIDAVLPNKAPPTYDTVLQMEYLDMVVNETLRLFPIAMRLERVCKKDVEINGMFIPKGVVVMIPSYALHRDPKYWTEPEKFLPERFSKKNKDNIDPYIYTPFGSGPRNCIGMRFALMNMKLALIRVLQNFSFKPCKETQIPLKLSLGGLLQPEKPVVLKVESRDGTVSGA
Chain of Alpha-galactosidase A (Homo sapiens) (P06280 whole entry, looked up): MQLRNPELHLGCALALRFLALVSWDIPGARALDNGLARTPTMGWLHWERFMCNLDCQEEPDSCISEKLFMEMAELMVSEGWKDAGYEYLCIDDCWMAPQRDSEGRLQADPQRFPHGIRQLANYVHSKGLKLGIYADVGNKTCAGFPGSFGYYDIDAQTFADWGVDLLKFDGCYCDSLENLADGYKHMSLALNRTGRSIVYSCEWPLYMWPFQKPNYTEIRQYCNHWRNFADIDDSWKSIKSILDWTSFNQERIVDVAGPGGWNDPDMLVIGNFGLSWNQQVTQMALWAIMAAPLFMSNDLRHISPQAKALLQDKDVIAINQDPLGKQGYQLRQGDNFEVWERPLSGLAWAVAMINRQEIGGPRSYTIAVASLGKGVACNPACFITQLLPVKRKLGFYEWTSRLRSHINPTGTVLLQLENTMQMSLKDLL
Chain of Pyruvate kinase PKM (Homo sapiens) (P14618 whole entry, looked up): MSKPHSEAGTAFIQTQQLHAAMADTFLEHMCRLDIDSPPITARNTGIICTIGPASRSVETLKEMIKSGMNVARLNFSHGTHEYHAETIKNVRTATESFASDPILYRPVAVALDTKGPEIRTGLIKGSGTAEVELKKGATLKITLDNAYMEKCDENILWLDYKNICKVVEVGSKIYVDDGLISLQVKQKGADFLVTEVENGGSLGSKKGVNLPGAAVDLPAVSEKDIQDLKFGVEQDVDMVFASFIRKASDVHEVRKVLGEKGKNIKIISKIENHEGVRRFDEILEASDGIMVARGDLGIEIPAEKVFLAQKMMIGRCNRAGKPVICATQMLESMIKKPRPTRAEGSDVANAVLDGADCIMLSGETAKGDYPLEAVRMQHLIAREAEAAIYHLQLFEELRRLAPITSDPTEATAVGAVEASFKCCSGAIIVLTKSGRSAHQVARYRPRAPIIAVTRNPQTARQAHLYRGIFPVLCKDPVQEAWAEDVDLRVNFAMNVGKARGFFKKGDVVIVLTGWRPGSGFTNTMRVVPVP
Chain of Guanine nucleotide-binding protein G(i) subunit alpha-1 (Homo sapiens) (P63096 whole entry, looked up): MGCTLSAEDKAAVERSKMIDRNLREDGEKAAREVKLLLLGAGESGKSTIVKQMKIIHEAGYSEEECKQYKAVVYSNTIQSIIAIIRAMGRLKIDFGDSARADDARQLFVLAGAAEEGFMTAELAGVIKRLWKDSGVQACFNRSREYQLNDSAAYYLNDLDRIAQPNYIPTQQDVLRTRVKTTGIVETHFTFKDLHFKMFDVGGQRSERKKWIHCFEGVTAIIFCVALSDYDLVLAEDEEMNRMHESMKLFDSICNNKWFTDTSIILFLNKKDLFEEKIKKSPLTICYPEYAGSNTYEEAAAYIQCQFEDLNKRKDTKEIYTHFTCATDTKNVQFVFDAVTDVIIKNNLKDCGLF

Take `Fc1cccc(/C=N\N=C/c2cccc(F)c2)c1`: the Potency in assay [1] is above 46 µM; in assay [5], 3.16 µM (active); in assay [8] it was 2.51 µM (active). The Potency entry in assay [2], in assay [4], in assay [6], in [7], in [9] and in assay [12] was “inactive” each time. The Potency entry in [13], in [14] and in assay [15] was “inactive” throughout. Besides, the compound was classed as inactive in assay [3], in [10] and in assay [11].
Consider `O=C1c2ccccc2CCC1CNCCc1ccc(O)cc1` (stereo not drawn), for which the Potency in [16] is 28.2 µM (active). For the same compound, the Potency entry in assay [14] and in assay [15] was “inactive” each time.
Take `C#C[C@]1(O)CC[C@H]2[C@H]3CCC4=Cc5oncc5C[C@]4(C)[C@@H]3CC[C@]21C`: the results for the Potency in assay [17] and in assay [7] were above 46 µM and 7.94 µM (active), respectively. Besides, the outcome in [3], in assay [19], in assay [10] and in [11] was inactive. For the same compound, the Potency entry in assay [4], in [18], in assay [12], in assay [13], in assay [14] and in [15] was “inactive” in each case.
`O=c1nc2ccccc2c2n1C[C@H](CN1CCN(c3ccccc3)CC1)N2`: the Potency in [17] is above 46 µM. Also, the Potency entry in [20], in assay [2], in [12], in [13], in [14] and in assay [15] was “inactive” throughout.
On to `COCCNC(=O)COc1ccc(OCCNC[C@@H](O)COc2ccccc2)cc1`, for which the Potency in assay [17] was above 46 µM; in [1], above 46 µM; in assay [21], 5.01 µM (active). Also, the Potency entry in [20], in assay [2], in assay [4], in assay [13], in [14] and in assay [15] was “inactive” each time.
Consider `COc1ccc(NC(=O)c2ccc(-c3ccc(-c4noc(C)n4)cc3C)cc2)cc1OCCN(C)C`, for which the Potency in [17] and in assay [1] was above 46 µM throughout. In addition, the Potency result in assay [20], in [4], in assay [13], in assay [14] and in assay [15] was “inactive” in each case.
